This passage reports cytotoxicity call results from the antibiotic and cytotoxicity screens of Wong et al. (2023).

About 3,300 (8.5%) of roughly 39,000 compounds were called active. The list comes from a sample in which actives are over-represented; it also holds similar structures and randomly drawn compounds.

In this assay the test system is HepG2. Description: cytotoxicity call (relative viability < 0.9). The note with it: 10 µM.
Consider `C[C@@H]1CN([C@@H](C)CO)C(=O)Cc2cc(NC(=O)Cc3ccccc3)ccc2O[C@H]1CN(C)Cc1ccc(Cl)c(Cl)c1`, for which the cytotoxicity call is “inactive”.

As to `COc1ccc(S(=O)(=O)Nc2cccc3c2O[C@H](CN(C)S(=O)(=O)c2ccccc2)[C@@H](C)CN([C@H](C)CO)C3=O)cc1`, the cytotoxicity call is “inactive”.

For `CC(C)NC(=O)Nc1cccc2c1O[C@@H](CN(C)S(=O)(=O)c1ccc(F)cc1)[C@@H](C)CN([C@@H](C)CO)C2=O`, the cytotoxicity call was “inactive”.

Turning to `Cn1cnc(=N)c2[nH]cnc21`, the cytotoxicity call was “inactive”.

In the case of `COc1ccc(NC(=O)Nc2ccc3c(c2)[C@H]2C[C@H](CC(=O)N4CCN(C)CC4)O[C@@H](CO)[C@H]2O3)cc1`, the cytotoxicity call is “inactive”.

Take `CN(C)CCC=C1c2ccccc2Sc2ccc(Cl)cc21.Cl`: the cytotoxicity call is “active”.

In the case of `Nc1nc(/C(=N/O)C(=O)N[C@@H]2C(=O)N3C(C(=O)O)=C(/C=C4\CCN([C@@H]5CCNC5)C4=O)CS[C@H]23)ns1`, the cytotoxicity call is “inactive”.

In the case of `C[C@@H]1CN([C@@H](C)CO)C(=O)c2cccc(NC(=O)C3CCCCC3)c2O[C@H]1CN(C)C(=O)Nc1cccc2ccccc12`, the cytotoxicity call was “inactive”.

Turning to `C[C@@H]1CN([C@@H](C)CO)C(=O)c2cc(NC(=O)Cn3cnnn3)ccc2O[C@H]1CN(C)S(=O)(=O)c1cn(C)cn1`, the cytotoxicity call is “inactive”.

Turning to `COc1ccc(CN(C)C[C@@H]2OCCCC[C@@H](C)Oc3ccc(NC(=O)C4CCCCC4)cc3C(=O)N([C@H](C)CO)C[C@@H]2C)cc1`, the cytotoxicity call was “inactive”.

Turning to `C[C@@H]1CN([C@@H](C)CO)C(=O)c2c(c3ccccc3n2C)-c2ccccc2CO[C@H]1CN(C)Cc1cccc(F)c1`, the cytotoxicity call was “inactive”.

As to `COC1CC(OC2C(C)OC(OC3C(C)=CCC4CC(CC5(C=CC(C)C(C6CCCCC6)O5)O4)OC(=O)C4C=C(C)C(O)C5OCC(=CC=CC3C)C45O)CC2OC)OC(C)C1O` (stereo unspecified), the cytotoxicity call is “inactive”.

As for `COCCOC(=O)N1C(=O)[C@@]2(c3cc(C#CCC(C(=O)OC)C(=O)OC)ccc31)[C@H](c1ccc(OCCO)cc1)N1[C@H](c3ccccc3)[C@H](c3ccccc3)OC(=O)[C@H]1[C@@H]2C(=O)N1CCCCCCC1`, the cytotoxicity call is “inactive”.

Take `O.OCC1OC(OC2C(CO)OC(O)C(O)C2O)C(O)C(O)C1O` (stereo unspecified): the cytotoxicity call is “active”.

For `CC(=O)Nc1ccc(CC(=O)O)cc1`, the cytotoxicity call was “inactive”.

In the case of `COc1ccc(S(=O)(=O)N(C)C[C@H]2OCc3cn(nn3)CCCC(=O)N([C@H](C)CO)C[C@H]2C)cc1`, the cytotoxicity call was “inactive”.

With `C[C@@H]1CN([C@H](C)CO)C(=O)c2cccc(NC(=O)c3ccncc3)c2O[C@@H]1CN(C)S(=O)(=O)c1cccs1`, the cytotoxicity call was “active”.

For the compound `C[C@@H]1CN([C@@H](C)CO)C(=O)Cc2cc(NC(=O)C3CCCCC3)ccc2O[C@H]1CN(C)Cc1ccc(C(F)(F)F)cc1`, the cytotoxicity call is “inactive”.

On to `C[C@@H]1CCCCO[C@@H](CN(C)C(=O)Nc2ccc(C(F)(F)F)cc2)[C@H](C)CN([C@H](C)CO)C(=O)c2cc(NS(=O)(=O)c3ccccc3)ccc2O1`, for which the cytotoxicity call is “active”.

Turning to `Cc1cc2cc3c(C)cc(=O)oc3c(C)c2o1`, the cytotoxicity call is “inactive”.

Consider `COc1cccc(NC(=O)N[C@H]2C=C[C@H](CC(=O)N3CCN(C)CC3)O[C@@H]2CO)c1`, for which the cytotoxicity call is “inactive”.

Consider `C[C@H](CO)N1C[C@H](C)[C@@H](CN(C)C(=O)Nc2ccc(C(F)(F)F)cc2)OCCCC[C@H](C)Oc2ccc(NC(=O)CCC(F)(F)F)cc2C1=O`, for which the cytotoxicity call was “active”.

As to `C[C@H]1O[C@@H](O[C@H]2[C@@H](O)[C@@H](O)[C@@H](O[C@H]3CC[C@]4(C)[C@H]5CC=C6[C@H]7CC(C)(C)[C@H]8C[C@]7(C(=O)O8)[C@@H](O)C[C@]6(C)[C@@]5(C)CC[C@H]4C3(C)C)O[C@@H]2CO)[C@@H](O)[C@@H](O[C@H]2OC[C@@H](O)[C@@H](O)[C@@H]2O)[C@@H]1O`, the cytotoxicity call was “inactive”.

Take `C[C@@H]1CCCCO[C@H](CN(C)C(=O)Nc2ccc(C(F)(F)F)cc2)[C@H](C)CN([C@@H](C)CO)C(=O)c2cc(NS(=O)(=O)c3ccc(Cl)cc3)ccc2O1`: the cytotoxicity call is “inactive”.

Consider `COc1ccc(NC(=O)Nc2ccc3c(c2)C(=O)N([C@H](C)CO)C[C@H](C)[C@H](CN(C)C(=O)NC2CCCCC2)OCCCC[C@H](C)O3)cc1`, for which the cytotoxicity call is “inactive”.

On to `O=C(C[C@@H]1CC[C@H]2[C@@H](COC[C@@H](O)CN2C(=O)c2ccccc2)O1)NCCCN1CCOCC1`, for which the cytotoxicity call is “inactive”.

Consider `O=C(C[C@@H]1CC[C@@H](NC(=O)CN2CCOCC2)[C@H](CO)O1)NCc1cccc(F)c1`, for which the cytotoxicity call was “inactive”.

With `COc1cccc(-c2ccc3n(c2=O)C[C@H]2[C@H](CO)[C@@H](C(=O)NCC4CC4)[C@@H]3N2S(C)(=O)=O)c1`, the cytotoxicity call was “inactive”.

Consider `C[C@H]1O[C@@H](O[C@H]2[C@@H](O)C[C@H](O[C@H]3[C@@H](O)C[C@H](O[C@H]4CC[C@@]5(C)[C@H](CC[C@@H]6[C@@H]5CC[C@]5(C)[C@@H](C7=CC(=O)OC7)CC[C@]65O)C4)O[C@@H]3C)O[C@@H]2C)C[C@H](O)[C@@H]1O`, for which the cytotoxicity call was “active”.

For `COc1ccc(CN(C)C[C@H]2OCCCC[C@H](C)Oc3ccc(NC(=O)NC4CCCCC4)cc3C(=O)N([C@@H](C)CO)C[C@@H]2C)cc1`, the cytotoxicity call is “inactive”.

With `O=C1c2ccccc2[C@@]2(Cc3ccccc3N(CC(F)(F)F)C2=O)[C@H](c2ccc(CO)cc2)N1C1CCCCC1`, the cytotoxicity call is “inactive”.

As to `CC[C@H](C)[C@@H]([C@@H](CC(=O)N1CCC[C@H]1[C@H](OC)[C@@H](C)C(=O)N[C@@H](Cc1ccccc1)c1nccs1)OC)N(C)C(=O)[C@@H](NC(=O)[C@H](C(C)C)N(C)C)C(C)C`, the cytotoxicity call is “active”.

In the case of `C[C@@H]1O[C@@H](O[C@@H]2[C@@H](O)[C@H](C)O[C@@H](OC[C@H]3O[C@@H](Oc4c(-c5ccc(O)cc5)oc5cc(O)cc(O)c5c4=O)[C@H](O)[C@@H](O)[C@H]3O)[C@@H]2O)[C@H](O)[C@H](O)[C@H]1O`, the cytotoxicity call was “inactive”.

Regarding `C[C@@H]1CN([C@@H](C)CO)C(=O)c2cc(NS(=O)(=O)c3cccs3)ccc2O[C@@H](C)CCCCO[C@H]1CN(C)Cc1ccc2c(c1)OCO2`, the cytotoxicity call is “inactive”.

Turning to `C=CCC[C@H](Cc1ccc(F)cc1)C(=O)OC[C@H](Cc1c[nH]c2ccccc12)NC(=O)[C@@H](CC=C)CC(=O)N[C@@H](CO)Cc1ccccc1`, the cytotoxicity call was “active”.

For `CN1N=C2CCN(C(=O)[C@@H](COCc3ccccc3)NC(=O)C(C)(C)N)C[C@@]2(Cc2ccccc2)C1=O`, the cytotoxicity call was “inactive”.

Turning to `Cc1noc(C)c1NC(=O)Nc1ccc2c(c1)C(=O)N([C@@H](C)CO)C[C@H](C)[C@@H](CN(C)C(=O)Cc1ccccc1)OCCCC[C@H](C)O2`, the cytotoxicity call is “inactive”.

For `C[C@H](O)C#Cc1cnc2c(c1)C(=O)N([C@H](C)CO)C[C@H](C)[C@H](CN(C)C(=O)Nc1ccc(C(F)(F)F)cc1)O2`, the cytotoxicity call is “inactive”.

On to `COc1ccc(NC(=O)Nc2ccc3c(c2)CC(=O)N([C@@H](C)CO)C[C@H](C)[C@@H](CN(C)Cc2ccc(Cl)c(Cl)c2)O3)cc1`, for which the cytotoxicity call is “active”.

In the case of `COc1ccc(NC(=O)Nc2ccc3c(c2)C(=O)N([C@H](C)CO)C[C@@H](C)[C@H](CN(C)C(=O)C2CCCCC2)OCCCC[C@@H](C)O3)cc1`, the cytotoxicity call is “active”.

Consider `Cc1noc(C)c1NC(=O)N(C)C[C@@H]1Oc2c(NC(=O)C3CCOCC3)cccc2C(=O)N([C@H](C)CO)C[C@@H]1C`, for which the cytotoxicity call is “inactive”.

Turning to `CC(C)NC(=O)N(C)C[C@H]1Oc2ccc(NC(=O)Cc3ccccc3)cc2CC(=O)N([C@H](C)CO)C[C@@H]1C`, the cytotoxicity call was “inactive”.

As for `C[C@H](CO)N1C[C@H](C)[C@H](CN(C)C(=O)Nc2ccc(F)cc2)Oc2c(NC(=O)Nc3ccc(C(F)(F)F)cc3)cccc2C1=O`, the cytotoxicity call is “active”.

`C[C@@H](N)c1ccc(C(=O)Nc2ccnc3[nH]ccc23)cc1`: the cytotoxicity call was “active”.

Turning to `C[C@@H]1O[C@@H](Oc2c(-c3cc(O)c(O)c(O)c3)oc3cc(O)cc(O)c3c2=O)[C@H](O)[C@H](O)[C@H]1O`, the cytotoxicity call was “inactive”.

Take `CO[C@H]1CN(C)C(=O)c2ccc(NC(=O)NC(C)C)cc2OC[C@@H](C)N(Cc2ccc(-c3ccccn3)cc2)C[C@@H]1C`: the cytotoxicity call is “inactive”.

With `CN(C)C(=O)C[C@@H]1C=C[C@H](NC(=O)C2CCOCC2)[C@@H](CO)O1`, the cytotoxicity call was “inactive”.

For `Cc1ccc(S(=O)(=O)N(C)C[C@@H]2Oc3ccc(NS(=O)(=O)c4c(C)noc4C)cc3C(=O)N([C@H](C)CO)C[C@H]2C)cc1`, the cytotoxicity call was “inactive”.

Consider `O=C(C[C@H]1CC[C@H]2[C@@H](COC[C@H](O)CN2C(=O)Nc2ccc(Cl)c(Cl)c2)O1)NCc1ccc(Cl)c(Cl)c1`, for which the cytotoxicity call is “inactive”.

As to `COc1ccc(CN(C)C[C@@H]2Oc3c(NC(=O)Nc4cccc5ccccc45)cccc3C(=O)N([C@H](C)CO)C[C@@H]2C)cc1`, the cytotoxicity call was “inactive”.

For the compound `CC(C)CC#Cc1ccc2c(c1)O[C@H](CN(C)C(=O)C1CCOCC1)[C@H](C)CN([C@H](C)CO)S2(=O)=O`, the cytotoxicity call is “inactive”.

For `Cc1cc(C(=O)Nc2cccc3c2O[C@@H](CN(C)C(=O)Nc2ccc4c(c2)OCO4)[C@H](C)CN([C@H](C)CO)C3=O)n(C)n1`, the cytotoxicity call was “inactive”.

Take `Cn1cnc(S(=O)(=O)N2C[C@@H](O)COC[C@H]3O[C@H](CC(=O)NC4Cc5ccccc5C4)CC[C@@H]32)c1`: the cytotoxicity call is “inactive”.

On to `COCCN1C[C@H]2[C@H](OC)CCN(S(=O)(=O)c3cn(C)cn3)[C@H]2C1`, for which the cytotoxicity call was “inactive”.

As to `C[C@H](CO)N1C[C@H](C)[C@@H](CN(C)Cc2ccc3c(c2)OCO3)OCCCC[C@H](C)Oc2ccc(NC(=O)Nc3ccc(C(F)(F)F)cc3)cc2C1=O`, the cytotoxicity call was “active”.

As to `C[C@@H]1CN([C@@H](C)CO)C(=O)c2cc(NC(=O)Cc3ccccc3)ccc2O[C@@H]1CN(C)S(=O)(=O)c1cccs1`, the cytotoxicity call was “inactive”.

Consider `C[C@H](CO)N1C[C@H](C)[C@@H](CN(C)C(=O)Nc2ccc3c(c2)OCO3)Oc2ncc(-c3ccncc3)cc2C1=O`, for which the cytotoxicity call is “inactive”.

As to `C[C@@H]1CN([C@@H](C)CO)C(=O)CCCn2nncc2CO[C@H]1CN(C)C(=O)Nc1ccc(C(F)(F)F)cc1`, the cytotoxicity call is “inactive”.

Turning to `C[C@@H]1CCCCO[C@H](CN(C)C(=O)Cc2ccccc2)[C@H](C)CN([C@H](C)CO)C(=O)c2cc(NC(=O)Nc3ccc(F)cc3)ccc2O1`, the cytotoxicity call was “inactive”.

On to `C[C@H](CO)N1C[C@H](C)[C@H](CN(C)Cc2ccc(Cl)c(Cl)c2)Oc2c(NS(=O)(=O)c3cccs3)cccc2C1=O`, for which the cytotoxicity call was “inactive”.

Regarding `CO[C@@]12[C@@H]3N[C@@H]3CN1C1=C(C(=O)C(N)=C(C)C1=O)[C@@H]2COC(N)=O`, the cytotoxicity call is “active”.
